# Results published in PubChem BioAssay AID463173 (ICCB-Longwood Screening Facility, Harvard Medical School, 2010).
# Out of some 52,000 compounds screened, about 4,300 (8.3%) were called active. This is one part of a sample in which actives are shown more often than they occur. Rule as the data show it: active = survival mostly below about 52% (no sharp cut-off); inactive = mostly above about 56%.
# Test system: DeltatarO mutant
# Test: growth inhibition of S. aureus wild type versus tarO mutant, primary screen, teichoic acid synthesis inhibitors, RN4220, OD600 (AID 463173)
# Details: OD600, 18 h, stronger effect = lower value, screened at 18.75 µg/mL (by protocol)
row,Structure (SMILES),survival
1,O=C(CSc1nccn1C1CCCC1)Nc1ccc(C(F)(F)F)cc1,101% (inactive)
2,COc1ccccc1C(=O)Nc1cc(-c2cccc(Br)c2)nn1-c1ccccc1,115% (inactive)
3,CCc1nn(Cc2c(C)cc(C)cc2C)c(=O)c2cc3cc(C)ccc3n12,88% (inactive)
4,Cc1ccccc1CSc1cn(CC(=O)N2CCCCCC2)c2ccccc12,68% (inactive)
5,COc1ccc(N2CCN(CC(O)COc3ccccc3C(C)(C)C)CC2)cc1 (centres undefined),-8% (active)
6,CC1=C(c2ccc(C)cc2)S(=O)(=O)NC1=NCCCN1CCN(c2ccccc2F)CC1,74% (inactive)
7,CC(=O)N1CCc2cc(Br)cc(S(=O)(=O)NCCc3cccc(C)c3)c21,75% (inactive)
8,CCOc1ccc(Sc2cc(C(=O)NC(C)c3ccccc3)c3ccccc3n2)cc1 (centres undefined),75% (inactive)
9,O=C(/C=C/c1ccccc1)N1CCN(Cc2cc(=O)n3nc(-c4ccccc4)sc3n2)CC1,90% (inactive)
10,CCOc1ccc(-n2nc(CO)c(C(=O)NCC(c3ccccc3)c3ccccc3)n2)cc1,48% (inactive)
11,Cc1ccc(OCCn2nnc3sc4c(c3c2=O)CCC(C)C4)cc1 (centres undefined),54% (inactive)
12,CCC(CO)Nc1ncnc2c1cnn2-c1ccc(C)cc1 (centres undefined),-5% (active)
13,CC(C)Cc1cc(C(=O)O)nc(=O)[nH]1,105% (inactive)
14,C=Cc1ccc(Cn2nc(-c3ccc(C)cc3)ccc2=O)cc1,35% (active)
15,Cc1nc2c(C(=O)NCCc3ccc(Cl)cc3)cnn2c(C)c1Cc1ccc(F)cc1,69% (inactive)
16,COc1ccc(NC(=O)c2ccco2)cc1NC(=O)COc1cc(C)ccc1C(C)C,63% (inactive)
17,CC(C)CCn1c(/C=C/c2ccccc2)nc2ccccc21,-1% (active)
18,COCCn1c(COc2cccc(OC)c2)nnc1SCC(=O)NC1CCCC1,82% (inactive)
19,Cc1c(C(=O)N(Cc2ccco2)Cc2ccccc2Cl)oc2ccc(F)cc12,42% (active)
20,Cc1ccc(NC(=O)Cn2nnc(C(=O)NCCc3ccccc3)c2N)cc1,87% (inactive)
21,O=C(CSc1oc(-c2ccccc2)nc1S(=O)(=O)c1ccccc1)c1ccccc1,148% (inactive)
22,CCOC(=O)c1noc2ncn(CC(=O)Nc3cc(Cl)ccc3OC)c(=O)c12,92% (inactive)
23,Cc1ccccc1C(=O)Nc1sc2c(c1C(=O)N1CCC(C)CC1)CCC(C)C2 (centres undefined),-3% (active)
24,CCOc1ccc(C2=C(C(=O)CC)Sc3nncn3N2C(=O)CC)cc1,17% (active)
25,COc1ccc2c(c1)c1c(c(=O)n(-c3ccccc3C)c(=O)n1Cc1cccc(C(F)(F)F)c1)n2C,94% (inactive)

row,Structure (SMILES),survival
1,Cc1ccc(NC(=O)CCCn2c(=O)c3cccn3c3ccccc32)cc1C,61% (inactive)
2,CCOC(=O)c1c(C)[nH]c(C)c1S(=O)(=O)N1CCC(C(=O)N2CCN(c3ccccc3)CC2)CC1,90% (inactive)
3,CCOc1ccc2oc(=O)cc(CN3CCN(C(=O)c4ccc(Cl)cc4)CC3)c2c1,86% (inactive)
4,Cc1ccc(CNC(=O)c2nnn(Cc3ccc(F)cc3)c2N)cc1,91% (inactive)
5,COc1ccc(OC)c(NC(=O)C2CCN(S(=O)(=O)c3ccc4c(c3)CC(C)N4C(C)=O)CC2)c1 (centres undefined),75% (inactive)
6,Cc1cccc(-n2c(SCC(N)=O)nc3ccccc3c2=O)c1,90% (inactive)
7,CCN(Cc1ccccc1)C(=O)CN1C(=O)COc2ccc(S(=O)(=O)N3CCCCCC3)cc21,95% (inactive)
8,CCNC(=O)Cc1ccc(NC(=O)N2CCCCc3ccccc32)cc1,74% (inactive)
9,Cc1ccc2c(=O)cc(C(=O)Nc3ccc(S(=O)(=O)Nc4ncccn4)cc3)oc2c1C,76% (inactive)
10,COc1ccccc1Nc1nc(Nc2cccc(C(F)(F)F)c2)nc(N2CCOCC2)n1,73% (inactive)
11,CCOc1ccc(C(=O)c2cn(CC(=O)Nc3ccc(F)c(F)c3)c3cc4c(cc3c2=O)OCCO4)cc1,130% (inactive)
12,CCc1ccccc1N(C)C(=O)c1cc2c(Cl)nc3ccc(C)cc3c2s1,-4% (active)
13,Cc1ccc(S(=O)(=O)c2cnc(SCC(=O)Nc3cc(C)cc(C)c3)nc2N)cc1,102% (inactive)
14,CC1CCC(Nc2nc3c(-c4ccc(Cl)cc4)nnn3c3ccccc23)CC1 (centres undefined),8% (active)
15,CCCCNC(=O)CSc1nc2ccccc2nc1Cc1ccc(C)cc1,87% (inactive)
16,COc1ccc(CCNC(=O)CSc2cn(CCNC(=O)c3c(F)cccc3F)c3ccccc23)cc1OC,79% (inactive)
17,COc1ccc(-c2oc3ncn4nc(-c5ccccc5Br)nc4c3c2-c2ccc(OC)cc2)cc1,77% (inactive)
18,COc1ccc(NC(=O)CSc2nccn2Cc2ccco2)cc1OC,73% (inactive)
19,Cc1ncc(CO)c2c1Oc1nc(-c3ccc(F)cc3)nc(SCC(=O)N3CCCCC3)c1C2,52% (inactive)
20,Cc1ccc2oc(C(=O)Nc3c(C(=O)c4ccc(C)c(F)c4)oc4ccccc34)cc(=O)c2c1,58% (inactive)
21,Cn1cc(CN(C(=O)Nc2ccc(Cl)c(Cl)c2)C2CCCCC2)c2ccccc21,51% (inactive)
22,COc1ccc(C(=O)Nc2nnc(S(=O)(=O)N(CC(C)C)c3ccccc3)s2)cc1,51% (inactive)
23,CCOCCCNc1nc2cc(OC)c(OC)cc2c2nc(-c3ccccc3)nn12,44% (active)
24,Cc1ccc2c(c1)N(CCC(=O)NCc1ccccc1Cl)C(=O)CO2,40% (active)
25,Cc1ccc(C)c(CN2C(=O)c3ccccc3Sc3ccc(C(=O)NC4CCCC4)cc32)c1,128% (inactive)

row,Structure (SMILES),survival
1,O=C(CSc1nnc(-c2cccc(F)c2)o1)N1c2ccccc2Sc2ccccc21,114% (inactive)
2,Cc1ccccc1-c1noc(-c2cccnc2NCc2ccco2)n1,52% (inactive)
3,COc1c(Cl)cc(Cl)cc1CNCCSc1nnnn1C,74% (inactive)
4,O=C(CSc1nnc2scc(-c3ccccc3)n12)Nc1ccc(Cl)cc1,56% (inactive)
5,CCc1sc(Nc2cccc(C)c2)nc1-c1cc2cccc(OC)c2oc1=O,94% (inactive)
6,COC(=O)c1ccc(Cn2nnc3sc4c(c3c2=O)CCCC4)cc1,74% (inactive)
7,CCn1cc(C(=O)NCCc2ccccc2)c(=O)c2cc(S(=O)(=O)N3CCc4ccccc4C3)ccc21,67% (inactive)
8,CCS(=O)(=O)N1CCc2cc(C(=O)Nc3cccc(C(C)=O)c3)ccc21,50% (inactive)
9,O=C1c2[nH]nc(-c3ccccc3O)c2C(c2cccc(O)c2)N1Cc1cccnc1 (centres undefined),95% (inactive)
10,CCCN(CCC)CC(O)Cn1cc(/C=C/C(=O)c2ccc(C)cc2)c2ccccc21 (centres undefined),-2% (active)
11,CCn1c(C(=O)NCc2cccc(Br)c2)cc2oc3ccccc3c21,50% (inactive)
12,Cc1ccc(CNC(=O)C(NS(=O)(=O)c2cccs2)C(C)C)cc1 (centres undefined),61% (inactive)
13,CC(C)(C)c1ccc(C(=O)Nc2cc(-c3nc4ccccc4o3)ccc2Cl)cc1,13% (active)
14,CCOc1ccc(C(=O)Nc2c(C)nc(Nc3ccccc3)nc2Nc2ccccc2)cc1OCC,49% (active)
15,Cc1cc(Cl)ccc1NC(=O)C(=O)NCc1ccco1,135% (inactive)
16,Cc1cc2nc(-c3ccc(OCc4ccccc4C)cc3)cc(C(F)(F)F)n2n1,13% (active)
17,CCc1c(C)sc2c1CCN(C(=O)Nc1cc(Cl)c(OC)cc1OC)C2c1ccccc1 (centres undefined),63% (inactive)
18,O=C(NC1CC(=O)N(c2cccc(F)c2)C1)c1ccc(S(=O)(=O)N2CCCC2)cc1 (centres undefined),68% (inactive)
19,CCCn1c(SCc2nc(-c3ccccc3OCC)no2)nnc1-c1ccc(Cl)cc1,43% (active)
20,COCCn1c(=N)c(C(=O)NCc2ccco2)cc2c(=O)n3cc(C)ccc3nc21,69% (inactive)
21,Cc1ccc2oc(-c3cc(NC(=O)c4oc5ccccc5c4C)ccc3Cl)nc2c1,62% (inactive)
22,COc1ccc(NC(=O)C(NC(=O)/C=C\c2ccc3c(c2)OCO3)c2ccc(OC)cc2)cc1 (centres undefined),61% (inactive)
23,CCOc1ccccc1NC(=O)NCc1noc2ccc(C)cc12,35% (active)
24,CC(C)OCCCN1C(=O)c2[nH]nc(-c3ccccc3O)c2C1c1ccccc1F (centres undefined),46% (inactive)
25,CCS(=O)(=O)c1ncc(Cl)c(C(=O)N2CCN(c3cccc(Cl)c3)CC2)n1,8% (active)

row,Structure (SMILES),survival
1,COc1ccc(-c2nc(-c3cc4cc(Br)ccc4oc3=O)cs2)cc1,78% (inactive)
2,Cc1ccc(-c2c(C(=O)N(C)Cc3ccccc3)oc(=O)c3ccccc23)cc1,24% (active)
3,CC(C)Oc1ccc(CSCCN)cc1,90% (inactive)
4,Cc1ccccc1CN1c2ccccc2-c2nc(SCC(=O)c3ccccc3)ncc2S1(=O)=O,102% (inactive)
5,COc1ccc(OC)c(CNC(=O)c2ccc(NC(=O)c3nsc4ccccc34)cc2)c1,80% (inactive)
6,CCc1ccc(N2CC(c3nc4ccccc4n3Cc3ccccc3C)CC2=O)cc1 (centres undefined),52% (active)
7,Cc1cccc(-c2noc(CNC(=O)c3ccc(C)cc3C)n2)c1,37% (active)
8,Cn1c(CNc2nc(-c3ccccc3)cs2)nnc1SCC(=O)c1ccccc1,51% (active)
9,Cc1cc(C(=O)NCc2ccccc2)c2c(C)nn(-c3cccc(F)c3)c2n1,55% (inactive)
10,O=C(COc1ccccc1)Nc1nnc(S(=O)(=O)Nc2ccccc2)s1,79% (inactive)
11,CCCOC(=O)c1c(NC(=O)c2cc3ccccc3c(=O)o2)sc2c1CCC(C)C2 (centres undefined),112% (inactive)
12,Cc1ccc(N(C)C(=O)CC(C)S(=O)(=O)c2ccc3c(c2)NC(=O)CO3)cc1 (centres undefined),120% (inactive)
13,CCn1nc(CCC(=O)O)c2ccccc2c1=O,80% (inactive)
14,Cc1cc(N2CCN(c3cc(Cl)ccc3C)CC2)n2nc(-c3ccccc3)nc2n1,77% (inactive)
15,CCOc1ccc(NC(=O)c2cc3c(C)nn(-c4ccccc4)c3s2)cc1,75% (inactive)
16,O=C(CSc1nc2c(c(=O)[nH]1)CCCC2)Nc1ccccc1C(F)(F)F,58% (inactive)
17,Cc1cc(C)cc(NC2=CC(c3cccc(F)c3)N(c3cc(C)cc(C)c3)C2=O)c1 (centres undefined),87% (inactive)
18,COc1ccc(NC(=O)C2CCC(CNS(=O)(=O)c3ccc4c(c3)C(C)(C)C(=O)N4C)CC2)cc1 (centres undefined),54% (inactive)
19,Cc1ccc(OCc2ccc(-c3nc(C#N)c(NCc4ccccc4Cl)o3)o2)cc1,100% (inactive)
20,O=C(NCCc1ccc(Cl)cc1)c1nnc(Cc2ccc(Cl)cc2Cl)o1,96% (inactive)
21,Cc1ccc2[nH]c(=O)c(CN(Cc3nnnn3CCc3ccccc3)C3CCCC3)cc2c1,91% (inactive)
22,Cc1ccc(CSc2ncccc2C(=O)O)cc1,87% (inactive)
23,CCn1c(C(=O)NCc2ccc(C)cc2)cc2sc(Cl)cc21,92% (inactive)
24,COc1ccc(NC(=O)CSc2n[nH]c(-c3ccccc3)n2)cc1Cl,88% (inactive)
